Sampled rows, rich in hits. Any-hit rate of the full collection: about 9%.
ALDH1A1 inh – inhibitors of human aldehyde dehydrogenase 1A1; P00352; Purified ALDH1A1, NADH fluorescence, propionaldehyde substrate; Potency, µM (highest dose often 75.3 µM), inactives show at the highest dose activity, negative = inhibition, actives largely listed as inhibitors; 220,000 compounds, 7.3% hits;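 also: potency is read from the fitted curve at half-maximal effect; plate controls were no enzyme wells and a reference inhibitor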
HPGD block – blocks human HPGD enzyme activity | P15428 | Potency, µM, for the others: top-dose activity change, negative = inhibition, actives largely listed as inhibitors | AID 894 | 150,000 compounds, 4.3% hits | purified HPGD, NADH fluorescence kinetic, PGE2 substrate; also: potency is read from the fitted curve at half-maximal effect
Target sequence (P15428 whole entry, looked up): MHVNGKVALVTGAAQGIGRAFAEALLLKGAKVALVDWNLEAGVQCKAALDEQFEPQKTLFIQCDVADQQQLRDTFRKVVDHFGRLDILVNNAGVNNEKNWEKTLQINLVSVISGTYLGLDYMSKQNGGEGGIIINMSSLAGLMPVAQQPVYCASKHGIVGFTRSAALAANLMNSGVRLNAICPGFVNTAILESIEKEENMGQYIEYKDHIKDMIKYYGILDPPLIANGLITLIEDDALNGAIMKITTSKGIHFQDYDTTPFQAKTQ
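NADH formation kinetics: reaction with 30 uM PGE2 and 1 mM NAD+ (final), 20 nM enzyme, Tris-HCl pH 8 with Tween 20, after 15 min compound preincubation at room temperature. Fluorescence change, last versus first of five reads.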
IMPase inh – cell-permeable inhibitors of inositol monophosphatase (IMPase) | AID 901 | inhibition (IP1 accumulation), % at 46.1 µM | 120,000 tested, under 10 active | CHO-M1 cells, IP1 accumulation, HTRF TR-FRET ratio | P97697; active = well fitted curve in the direction sought with a large enough effect in the signal ratio, not every such curve was filed as active; inconclusive = small, poorly fitted or top-dose-only effect, or a change in a side signal; inactive = no such curve, though single readings can be large or run the other way; the % refers to the signal ratio;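 also: cells stimulated with carbachol in lithium chloride buffer; plate controls were DMSO basal wells for no effect and reference inhibitor wells for full effect; higher means more IMPase inhibition seen as more IP1 and lower FRET ratio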
Target sequence (P97697 whole entry, looked up): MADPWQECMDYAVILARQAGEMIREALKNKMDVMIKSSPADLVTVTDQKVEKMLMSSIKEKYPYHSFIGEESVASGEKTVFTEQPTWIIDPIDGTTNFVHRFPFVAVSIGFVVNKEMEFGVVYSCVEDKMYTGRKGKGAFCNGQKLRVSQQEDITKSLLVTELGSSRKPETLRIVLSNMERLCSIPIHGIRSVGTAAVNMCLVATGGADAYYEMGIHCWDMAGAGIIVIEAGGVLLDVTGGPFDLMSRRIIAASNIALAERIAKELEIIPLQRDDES
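Seeded CHO-M1 cells were dosed with compound at up to 46 uM, stimulated with carbachol for 30 min, then lysed in IP-One detection reagents. Higher IP1 lowers the TR-FRET signal.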
The depositor's hits bear a star; [ ] = dose if it differs, or a comment. Unless noted, calls follow the shape of the dose curve; as a rule, active = well fitted inhibition curve with a large enough effect (not every such curve was filed as active); inconclusive = small, poorly fitted or top-dose-only effect, or another doubt; inactive = no such curve, though single readings can be large or run the other way. Unless noted, % is scaled to controls: 0 for no effect and ±100 for the full control effect.

How did COC(=O)c1ccc(O)c(Sc2cc(C(=O)OC)ccc2O)c1 do in these assays?
ALDH1A1 inh: 13µM*; HPGD block: 4µM*; IMPase inh: 0

What do the screens show for `O=c1c2ccccc2nc(COc2ccccc2)n1/N=C/c1cn[nH]c1-c1ccccc1`?
ALDH1A1 inh: 5%; HPGD block: -5%

What do the screens show for `O=C(O)c1cccc(CSc2nnc(-c3ccco3)o2)c1`?
ALDH1A1 inh: 5%; HPGD block: -13%; IMPase inh: -7

Results for Cc1cc(N=Cc2c(CO)cnc(C)c2O)c(N=Cc2c(CO)cnc(C)c2O)cc1C.[Zn] ?
ALDH1A1 inh: -14%[13.5 µM]; HPGD block: -10%

Results for CCCCC[C@H](O)/C=C/C=C\C=C\[C@@H](O)C/C=C\CCCC(=O)O ?
ALDH1A1 inh: -3%; HPGD block: -16%

Results for Fc1ccc(NC(=S)NC2CCN(Cc3ccccc3)CC2)cc1 ?
ALDH1A1 inh: 14µM*

Results for N.N.O=C(O)C1(C(=O)O)CCC1.[Pt] ?
ALDH1A1 inh: inconclusive; HPGD block: inconclusive; IMPase inh: 10

What do the screens show for `C[C@H](CCC(=O)O)[C@H]1CC[C@H]2[C@H]3C(C[C@H](O)[C@]12C)[C@@]1(C)CC[C@@H](O)C[C@H]1C[C@H]3O` (stereo partly specified)?
ALDH1A1 inh: 8%; HPGD block: -3%; IMPase inh: -1

What do the screens show for `CN1CCN(c2ccc(NC(=O)c3ccc(-c4cccc([N+](=O)[O-])c4)o3)cc2)CC1`?
ALDH1A1 inh: -3%

How did Cc1cc(Cl)ccc1OCc1nnc2n1CCCCC2 do in these assays?
ALDH1A1 inh: 5%

Results for O=C(NC(C(=O)c1ccccc1)N1CCCCCC1)c1ccco1 (stereo unspecified) ?
ALDH1A1 inh: 14µM*; HPGD block: -5%; IMPase inh: -2

What do the screens show for `COc1cccc2sc(N3CCN(c4nc5ccccc5s4)CC3)nc12`?
ALDH1A1 inh: 14µM*; IMPase inh: 0

How did CC(=O)N1CC(=O)N(Cc2ccccc2)/C(=C/c2ccccc2)C1=O do in these assays?
ALDH1A1 inh: -7%

What do the screens show for `Fc1ccc(CSc2ccc(-c3ccco3)nn2)cc1`?
ALDH1A1 inh: inconclusive; HPGD block: -8%; IMPase inh: 2

Results for Cc1ccccc1OCC(=O)NNC(=O)CCN1C(=O)c2ccccc2C1=O ?
ALDH1A1 inh: -4%

Results for COc1ccc(N=C/C=C2\C=C(c3ccccc3)OC(C)(C)O2)cc1 ?
ALDH1A1 inh: 2.2µM*; HPGD block: -29%; IMPase inh: 14

How did CCOC(=O)c1c(N)sc(C(=O)N(CC)CC)c1C do in these assays?
ALDH1A1 inh: 0%

Results for Cc1ccc(NC(=S)NCc2ccccn2)cc1 ?
ALDH1A1 inh: 1%; HPGD block: -6%; IMPase inh: 2

How did CCOC(=O)N1CCN(c2nc(C)c3c(n2)CC(C)CC3=O)CC1 (stereo unspecified) do in these assays?
ALDH1A1 inh: -13%; HPGD block: -14%; IMPase inh: inconclusive

How did CN(C)C(=O)c1nc2ccc(Cl)cn2c1CN1CCCC(OCc2cccnc2)C1 (stereo unspecified) do in these assays?
ALDH1A1 inh: 8%

How did N[C@@H](CO)C(=O)O do in these assays?
ALDH1A1 inh: 1%; HPGD block: -2%; IMPase inh: -4

Results for Cc1ccc(OCCCC(=O)Nc2sc3c(c2C(N)=O)CCC(C)C3)cc1 (stereo unspecified) ?
IMPase inh: -6

What do the screens show for `Cc1nn(-c2ccccc2)c(N)c1Sc1ccc([N+](=O)[O-])cc1`?
ALDH1A1 inh: 1.4µM*; HPGD block: 20µM*; IMPase inh: 12

What do the screens show for `Cc1cccc(-n2c(C)cc(C=C3C(=O)c4ccccc4C3=O)c2C)c1`?
ALDH1A1 inh: 1.6µM*; HPGD block: -14%; IMPase inh: 11

Results for O=C(CSc1ccc(-c2ccc(F)cc2)nn1)N1CCOCC1 ?
ALDH1A1 inh: 0%

What do the screens show for `CCCOc1ccc(NC(=O)C2CC(=O)N3CCCN=C3S2)cc1` (stereo unspecified)?
ALDH1A1 inh: 2.8µM*; HPGD block: -14%; IMPase inh: 1

What do the screens show for `Cc1ccc(N(CC(=O)N/N=C/c2cc(C)n(-c3ccccc3C)c2C)S(C)(=O)=O)cc1`?
ALDH1A1 inh: 25µM*; HPGD block: -15%; IMPase inh: 7

What do the screens show for `CC1CCC(C(C)C)C(OC(=O)CSc2nccc(=O)[nH]2)C1` (stereo unspecified)?
ALDH1A1 inh: 25µM*; HPGD block: -2%; IMPase inh: 4

What do the screens show for `CCOc1cc(NS(=O)(=O)c2ccccc2)c(OCC)cc1NC(=O)c1ccco1`?
ALDH1A1 inh: 7.9µM*; HPGD block: -12%; IMPase inh: -2

Results for Cc1ccc(NC(=O)CC2S/C(=N/N=C/c3ccco3)NC2=O)cc1Cl (stereo unspecified) ?
ALDH1A1 inh: -1%

What do the screens show for `CCCN1C(=O)SC(CC(=O)Nc2ccc(Br)cc2)C1=O` (stereo unspecified)?
ALDH1A1 inh: inconclusive; HPGD block: -3%; IMPase inh: -6

How did CCSC1=C(C#N)C(c2ccccc2OC)CC(=O)N1 (stereo unspecified) do in these assays?
ALDH1A1 inh: inconclusive; HPGD block: -8%; IMPase inh: -8

Results for CCOC(=O)c1ccc(CC(=O)c2ccc(O)c(O)c2O)o1 ?
ALDH1A1 inh: 10µM*

How did c1cncc(-c2cncnc2-n2ccnc2)c1 do in these assays?
ALDH1A1 inh: 5%; HPGD block: -1%

Results for O=C(O)CC/C(=C\c1ccccc1[N+](=O)[O-])c1nc2ccccc2s1 ?
ALDH1A1 inh: -2%

What do the screens show for `COc1ccccc1/C=N/NC(=O)c1ccccc1Cl`?
ALDH1A1 inh: 0%

Results for C[C@@]12CC(=O)C3=C(CCCC3=O)N1CCc1ccccc12 ?
ALDH1A1 inh: -6%; HPGD block: -2%

Results for COC(=O)c1ccccc1NC(=O)CSc1nccn1C ?
ALDH1A1 inh: -10%; HPGD block: -11%; IMPase inh: 3

Results for Cc1cc(OCC(=O)N2CCCC2)cc(C)c1Cl ?
ALDH1A1 inh: 26%; HPGD block: 11µM*; IMPase inh: -5

What do the screens show for `O=C(C1CCC(CNS(=O)(=O)c2cccc3nsnc23)CC1)N1CCN(c2ccccn2)CC1` (stereo unspecified)?
ALDH1A1 inh: -4%

Results for O=C(C1CC1)N1CCc2[nH]c3ccccc3c2C1 ?
ALDH1A1 inh: 1%; HPGD block: -8%; IMPase inh: 7

Results for O=c1c(Cl)c(N2CCNCC2)cnn1C12CC3CC(CC(C3)C1)C2 ?
ALDH1A1 inh: 4%

Results for CCn1c(COc2ccc3c(c2)CCCC3)nnc1SCC(=O)Nc1nccs1 ?
ALDH1A1 inh: 3%; HPGD block: -1%; IMPase inh: -2

How did O=C(NCCN1CCOCC1)c1ccc(Cc2nc3ccccc3[nH]2)cc1 do in these assays?
ALDH1A1 inh: 5%; HPGD block: -11%

Results for CCOC(=O)N(NC(=O)C(O)(CC(C)C)CC(C)C)c1ccccc1 ?
ALDH1A1 inh: 0%; HPGD block: -9%; IMPase inh: 2

How did CC1CN(S(=O)(=O)c2ccc(Cl)c(C(F)(F)F)c2)CC(C)O1 (stereo unspecified) do in these assays?
ALDH1A1 inh: -2%; HPGD block: -6%; IMPase inh: 5

Compound activity (PubChem)
